Experimental findings from PubChem BioAssay (NCI) are described below.

The panel holds about 79,000 compounds, 15% with a hit somewhere; the sample as a whole holds those more often. A number with no mark means an inactive call. Calls of active or inactive are those of the source. No stated cut-off is given here; in the data, active means growth inhibition above about 70%; inactive means the rest.

Experiment [1] in a line: NCI Yeast Anticancer Drug Screen. Data for the rad50 strain (AID 155).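 Further: 0% = growth of vehicle-only cultures of the same strain.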 The note with it: S. cerevisiae rad50 strain growth inhibition, active compounds read high. The method in brief: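 Compounds were tested on a yeast strain with an engineered DNA damage repair alteration; the reported value is growth inhibition normalised to vehicle treatment.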
The nature of experiment [2]: NCI Yeast Anticancer Drug Screen. Data for the mec2-1 strain (AID 157). The following applies: S. cerevisiae mec2-1 strain, active compounds read high. The method in brief:
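Strain: mec2-1 (DNA repair/cell cycle alteration). Compound exposure, then growth measured; inhibition expressed relative to vehicle.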

A short description of experiment [3]: NCI Yeast Anticancer Drug Screen. Data for the sgs1 mgt1 strain (AID 161).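 Further: 0% = growth of cultures given vehicle only.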 The following applies: S. cerevisiae sgs1 mgt1 strain, active compounds read high. The gist of the method:
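Read-out: growth inhibition vs vehicle controls. Cells: mutant yeast strain deficient in DNA damage repair.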

Experiment [4] in a line: NCI Yeast Anticancer Drug Screen. Data for the cln2 rad14 strain (AID 165).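 Further: 0% = growth equal to vehicle treated cultures.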 The note with it: S. cerevisiae cln2 rad14 strain, active compounds read high. The gist of the method:
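Compounds are applied to the cln2 rad14 yeast strain, and growth is then compared with that of vehicle-treated cultures to give inhibition.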

The nature of experiment [5]: NCI Yeast Anticancer Drug Screen. Data for the bub3 strain (AID 167). The note with it: S. cerevisiae bub3 mutant strain, active compounds read high. The gist of the method: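 Growth of a checkpoint-deficient yeast mutant is measured after compound exposure. Values represent inhibition relative to vehicle.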
Experiment [6] in a line: NCI Yeast Anticancer Drug Screen. Data for the mlh1 rad18 strain (AID 175). The note with it: S. cerevisiae mlh1 rad18 strain growth inhibition, active compounds read high. The gist of the method:
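Read-out is yeast growth inhibition, calculated against vehicle-only controls. The compound was applied to a strain engineered with DNA damage repair alterations.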

[7] abbreviates: at 5.0 µM (retest, dose inferred, filed as 0.5).
[8] abbreviates: at 50.0 µM (retest, dose inferred, filed as 5.0).

`CNC(=O)OCc1c(COC(=O)NC)c(-c2ccc(OC)cc2)n2c1CCC2`: the growth inhibition was 28% in experiment [1] (setting [7]); 33% in experiment [1] (setting [8]); 28.4% in experiment [1] (at 50.0 µM); 19% in experiment [2] (setting [7]); 21% in experiment [2] (setting [8]); 74.9% (active) in experiment [2] (at 50.0 µM). Besides, the growth inhibition in experiment [3] (setting [7]) was 44%; in experiment [3] (setting [8]), 68%; in experiment [3] (at 50.0 µM), 70.9% (active); in experiment [4] (setting [7]) it was 38%; in experiment [4] (setting [8]), 43%; in experiment [4] (at 50.0 µM), 73.7% (active). The growth inhibition in experiment [5] (setting [7]) was 50%; in experiment [5] (setting [8]) it was 46%; in experiment [5] (at 50.0 µM), 48.4%; in experiment [6] (setting [7]) it was 23%; in experiment [6] (setting [8]) it was 32%; in experiment [6] (at 50.0 µM), 92.6% (active).

In the case of `NC(=O)C(CCc1cccc2ccccc12)c1ccccc1` (centres undefined), the growth inhibition in experiment [1] (setting [7]) was 6%; in experiment [1] (setting [8]) it was 14%; in experiment [1] (at 50.0 µM) it was 98.8% (active); in experiment [2] (setting [7]), -10%; in experiment [2] (setting [8]) it was -6%; in experiment [2] (at 50.0 µM) it was 94.5% (active). In addition, the growth inhibition in experiment [3] (setting [7]) is -6%; in experiment [3] (setting [8]), 24%; in experiment [3] (at 50.0 µM), 36.3%; in experiment [4] (setting [7]), -5%; in experiment [4] (setting [8]) it was -3%; in experiment [4] (at 50.0 µM), 62.5%. For the same compound, the growth inhibition is -2% in experiment [5] (setting [7]); 12% in experiment [5] (setting [8]); 95.8% (active) in experiment [5] (at 50.0 µM); -8% in experiment [6] (setting [7]); 14% in experiment [6] (setting [8]); 98.4% (active) in experiment [6] (at 50.0 µM).

As to `COc1ncnc2nc(SC)[nH]c12`, the growth inhibition in experiment [1] (setting [7]) is -1%; in experiment [1] (setting [8]) it was -2%; in experiment [1] (at 50.0 µM), 99.7% (active); in experiment [2] (setting [7]), 1%; in experiment [2] (setting [8]), -2%; in experiment [2] (at 50.0 µM), 99.8% (active). In addition, the growth inhibition in experiment [3] (setting [7]) is -1%; in experiment [3] (setting [8]), -4%; in experiment [3] (at 50.0 µM), 99.6% (active); in experiment [4] (setting [7]), 0%; in experiment [4] (setting [8]), -2%; in experiment [4] (at 50.0 µM), 99.7% (active). The growth inhibition in experiment [5] (setting [7]) is -1%; in experiment [5] (setting [8]), -4%; in experiment [5] (at 50.0 µM), 99.7% (active); in experiment [6] (setting [7]) it was 0%; in experiment [6] (setting [8]), -4%; in experiment [6] (at 50.0 µM) it was 99.5% (active).
